Only some compounds are listed: those with a hit (about 7.5% of all), similar ones and a draw of the others.
KinaseGlo FLuc: counter-screen: inhibitors of Kinase-Glo firefly luciferase | Q27757 | Kinase-Glo luciferase, ATP luminescence, 8 min | Potency, µM (titrated, usually from 38.3 µM), usual class: inhibitors | hit rate 0.28% among 200,000 | AID 1379; further: nearly all actives have a fitted effect of over 60% in size
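Kinase-Glo luciferase light output from ATP and luciferin was measured with 10 uM ATP, within the enzyme's linear range. Buffer: 50 mM imidazole pH 7.2, 50 mM KCl, 7 mM MgCl2, 0.01% Tween 20, 0.05% BSA; luminescence read after 8 min at ambient temperature.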
NPC1 prom act: activates the NPC1 promoter; Huh7 NPC1 promoter luciferase reporter, 24 h; Potency, µM (highest dose often 9.22 µM), actives largely listed as activators; hit rate 2.4% among 320,000; AID 485313; further: nearly all actives have a fitted effect of over 60% in size
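Compounds in DMSO were transferred onto Huh7 NPC1-luciferase reporter cells pre-incubated 2 h; after 24 h at 37 °C, Amplite reagent was dispensed and luminescence recorded 10 min later.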
SMN2 splice up: enhancers of SMN2 splice variant expression | HEK293 SMN2-luciferase splicing reporter, luminescence, 30-36 h | hit rate 2.8% among 210,000 | Potency, µM (doses to about 46.1 µM), usual class: activators; further: nearly all actives have a fitted effect of over 55% in size
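HEK293 cells carry an SMN2 […]–luciferase reporter in which exon 7 inclusion puts luciferase in frame. Cells were plated 10-12 h before compound addition, then incubated 30-36 h at 37C. ONE-Glo luminescence was read; sodium butyrate at 4.5 mM final served as control.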
ELG1 genotox: genotoxicity induction in ELG1-luciferase HEK293T cells. HEK293T ELG1-luciferase reporter, luminescence, 16 h. Potency, µM (highest dose often 46 µM), actives largely listed as activators. hit rate 1.3% among 330,000. AID 504466; further: nearly all actives have a fitted effect of over 60% in size
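Genotoxic stress is detected as increased luminescence from luciferase-tagged ELG1 in HEK293T cells, measured with ONE-Glo after a 16 hr treatment at 37 °C.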
FLuc counter: firefly luciferase modulation, counter-screen for miR-21 project; purified FLuc, Km substrates, luminescence inhibition; AID 588342; hit rate 6.9% among 360,000; Potency, µM (doses to about 57.5 µM), usual class: inhibitors; further: nearly all actives have a fitted effect of over 55% in size
Target sequence (P08659 whole entry, looked up): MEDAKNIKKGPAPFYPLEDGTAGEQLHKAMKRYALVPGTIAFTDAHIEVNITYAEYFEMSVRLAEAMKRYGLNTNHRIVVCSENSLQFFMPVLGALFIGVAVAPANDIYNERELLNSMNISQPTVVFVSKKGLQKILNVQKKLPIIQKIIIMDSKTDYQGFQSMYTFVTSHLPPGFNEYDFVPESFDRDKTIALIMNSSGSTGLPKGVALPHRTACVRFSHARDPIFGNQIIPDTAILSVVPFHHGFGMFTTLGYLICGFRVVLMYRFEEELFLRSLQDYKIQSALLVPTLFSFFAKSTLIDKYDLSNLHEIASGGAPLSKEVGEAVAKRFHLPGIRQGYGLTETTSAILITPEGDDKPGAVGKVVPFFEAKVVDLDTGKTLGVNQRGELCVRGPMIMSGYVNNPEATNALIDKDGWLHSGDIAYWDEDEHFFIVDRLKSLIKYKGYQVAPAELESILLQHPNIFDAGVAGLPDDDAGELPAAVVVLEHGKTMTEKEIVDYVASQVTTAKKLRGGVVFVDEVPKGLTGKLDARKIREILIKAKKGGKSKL
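Purified P. pyralis luciferase, 10 nM final, with Km-level 10 uM D-luciferin and 10 uM ATP in 50 mM Tris acetate pH 7.5, 10 mM Mg acetate, 0.01% Tween-20, 0.05% BSA; 6-point qHTS titration about 60 µM downward; luminescence read.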
Rab9 prom act: Rab9 promoter activation | Huh7 Rab9 promoter-luciferase reporter, luminescence, 24 h | Potency, µM (highest dose often 9.22 µM), actives largely listed as activators | hit rate 2.8% among 320,000 | AID 485297; further: nearly all actives have a fitted effect of over 60% in size
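Huh7 cells stably carrying a Rab9 promoter-luciferase reporter, 1500 cells per well in OP-MEM I with 10% FBS, treated with compound 24 hours at 37C. Luciferase activity read by luminescence after 10 minutes with Amplite reagent.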
Hits are given with their value; 0 = inactive; ? = inconclusive; - = no result given; [ ] = remark or other dose. The call rests on the fitted dose curve; in most records, active means well fitted curve in the direction sought with a large enough effect; inconclusive means small, poorly fitted or top-dose-only effect, or another doubt; inactive means no such curve, though single readings can be large; an effect the other way counts as inactive or inconclusive.

SMILES	KinaseGlo FLuc	NPC1 prom act	SMN2 splice up	ELG1 genotox	FLuc counter	Rab9 prom act
C=CCOc1ccc(CNCC2CCCO2)cc1 (centres undefined)	-	0	-	0	0	0
CCOc1ccc(Cc2nc(N)nc(N)n2)cc1	0	0	0	0	0	0
COc1ccc(NC(=O)CSc2ccc3nc(-c4ccccc4)cn3n2)cc1OC	-	-	-	-	0	-
Cc1ccc(-c2nc3cc(Cl)ccc3o2)cc1NC(=O)COc1ccc(F)cc1	-	-	-	-	0	-
COc1ccc(-c2csc(C)n2)cc1	0	0	0	0	19µM	0
CCOc1ccc(/C=C2\SC(=S)N(Nc3ccccc3)C2=O)cc1OC	0	0	0	0	11µM	0
O=[N+]([O-])c1ccc2nc(C(O)C(O)c3nc4ccc([N+](=O)[O-])cc4[nH]3)[nH]c2c1 (centres undefined)	-	0	-	0	0	0
Nc1ccc(-c2nc3ccc([N+](=O)[O-])cc3[nH]2)cc1	0	2.2µM	3.5µM	3.7µM	3.4µM	1.4µM
COc1ccc(S(=O)(=O)N2CCCOC2CNC(=O)C(=O)NCc2ccccn2)cc1 (centres undefined)	-	0	-	0	0	0
COCC(C)n1c(C)cc(C(=O)COC(=O)c2ccc3c(c2)NC(=O)CS3)c1C (centres undefined)	0	0	0	0	?	0
Cc1cc(C)c(C)c(N=Nc2nc3ccccc3n2C)c1C	0	0	0	?	10.7µM	0
Cc1nn(C)c2c1c(-c1ccccc1)cc(=O)n2C(C)C(=O)NCCc1ccc(Cl)cc1 (centres undefined)	-	-	-	-	0	-
CCCn1nnnc1SCC(=O)N1CCCc2ccccc21	0	0	0	15µM	?	0
O=C(Cc1ccc(Cl)cc1)Nc1ncc([N+](=O)[O-])s1	0	0	0	0	15µM	1.4µM
COc1cc(/C=N/N(C)c2ccccc2)ccc1O	0	?	?	4.6µM	2.4µM	?
CN(C)C(CNC(=O)c1cc2ccccc2oc1=O)c1ccccc1 (centres undefined)	-	3.5µM	-	?	15µM	?
CC1CCCC(C)N1CCCNC(=O)c1ccc2nc(N3CCCCC3)sc2c1 (centres undefined)	-	3.16µM	-	0	0	?
CCn1nccc1C(=O)Nc1ccc(Cl)cn1	?	0	0	?	?	0
O=C(COc1ccccc1Br)NC1CC1	-	0	-	?	0	0[1.84 µM]
COc1cccc(C(=O)N2CCN(C(=O)COc3ccc4ccccc4c3)CC2)c1	-	0	-	0	6µM	0
COc1ccc(-c2nc3ccccc3n3c(-c4cccc(C)c4)c4c(=O)n(C)c(=O)n(C)c4c23)cc1	-	-	0	-	0	-
COc1ccc(/C=N/NC(=O)c2cccc(NC(=O)c3ccc(Cl)cc3)c2)c(OC)c1	0	0	?	0	2.69µM	?
Brc1ccc(/C=N/c2nc3ccccc3n2CCN2CCOCC2)cc1	0	0	0	0	24µM	0
CN1CCc2c(sc(/N=C/c3c[nH]c4ccccc34)c2C#N)C1	-	0	-	?	1.3µM	2.8µM
COc1ccc(NC(=O)CN(C)C(=O)CCCc2nc3ccccc3c(=O)[nH]2)cc1	-	0	-	0	0	0
SMILES	KinaseGlo FLuc	NPC1 prom act	SMN2 splice up	ELG1 genotox	FLuc counter	Rab9 prom act
O=C(Cc1ccccc1F)OCC(=O)N1CCc2ccccc21	0	0	0	0	6.7µM	0
O=C(c1ccco1)n1c(=S)nc2ccccn21	13µM	2.8µM	?	5µM	3.8µM	1.4µM
COc1cccc(/C=N/NC(=O)CCc2ccccc2)c1	0	0	0	0	11µM	0
CC1CCc2c(sc3ncnc(NS(=O)(=O)c4cccs4)c23)C1 (centres undefined)	0	0	0	0	15µM	0
COc1ccc(-n2cnnc2SCC(=O)NCc2cccs2)cc1	0	0	0	0	0	0
CN(C)c1ccc(-c2nc3ccccc3n2C)cc1	10µM	0.32µM	0.63µM	?	0.27µM	0.22µM
CCc1nnc(NC(=O)CN2CCN(Cc3ccc(F)cc3)CC2)s1	-	0	-	0	0	0
Cc1cc(S(=O)(=O)N2CCN(c3ccccc3F)CC2)ccc1-n1cnnn1	-	0	-	0	0	0
C[C@@H](NC(=O)c1[nH]cnc1C(=O)Nc1cccc(Cl)c1)c1ccccc1	-	0	-	0	0	0
Cc1ccc2cc3c(nc2c1)OCC3	-	0	-	0	0	0
CCOc1ccc(/C=C/C(=O)c2ccccc2)cc1OC	0	?	0	?	4.26µM	?
COc1ccc(NC(=O)CN(C)C(=O)CNC(=O)c2sc3ccccc3c2Cl)cc1	-	?	-	?	3µM	?
Cc1cc(C(=O)N/N=C/c2ccc(N(C)C)o2)cs1	-	0	-	0	?	0
O=C(Nc1ccc(N2CCCC2)c(Cl)c1)c1ccc([N+](=O)[O-])o1	?	?	0	0	7.6µM	?
CC(=O)O[C@@H]1CC(C)=C2[C@H]1[C@H](C)CC[C@H]2/C=C(\C)C(=O)O	-	-	0	-	-	-
CCCn1c(=O)c(C(=O)N/N=C/c2ccc(F)cc2)c(O)c2ccccc21	-	0	-	0	0	0
O=C(NCCSc1ccccc1)c1cncc(Br)c1	0	?	?	15µM	21µM	?
CN1CCN(C(=O)c2cc3cc(F)ccc3[nH]2)CC1	-	0	-	0	0	0
O=C(Cc1ccccc1)N(Cc1cccnc1)c1nc2c(F)cccc2s1	-	-	-	-	0	-
COc1ccc(/C=C/C(=O)OC(C)C(=O)c2ccccc2)cc1OC (centres undefined)	-	0	-	0	0	0
O=C(CSc1ncc(-c2ccccc2)[nH]1)Nc1cccc(Br)c1	-	-	0	-	?	-
Cc1cc(C)n(-c2nc3cc(Cl)c(Cl)cc3nc2Nc2c(C)cccc2C)n1	-	-	0	-	0	-
O=C(/C=C/c1cc(Br)ccc1O)c1ccco1	-	0	-	0	?	0
CC(=O)c1ccc(NC(=O)CSc2nnc3ccc(-c4ccc(Cl)cc4)nn23)cc1	-	-	-	-	0	-
Cc1cccc(NC(=O)CSc2nccn2Cc2ccco2)c1	-	3.2µM	-	?	15µM	2.8µM
SMILES	KinaseGlo FLuc	NPC1 prom act	SMN2 splice up	ELG1 genotox	FLuc counter	Rab9 prom act
COc1ccccc1NC(=O)c1oc2ccccc2c1NC(=O)c1ccco1	0	0	0	0	0	0
Cc1nc(-c2ccc(NC(=O)Cc3ccccc3)cc2)cs1	-	?	-	0	8.49µM	?
CCCC(C)NC(=O)c1cc(S(=O)(=O)N2CCCCCC2)ccc1OC (centres undefined)	-	0	-	0	0	0
Cc1cccc(NC(=O)CC(C)(C)C)c1	0	0	-	0	0	0
CCCc1c(C)nc(N2CCN(c3ccccc3F)CC2)[nH]c1=O	-	0	-	0	0	0
Cc1ccc2nc(SCC(=O)Nc3ccc4c(c3)OCCO4)[nH]c2c1	0	0	0	0	15µM	0
C(=C/c1nccc2c1[nH]c1ccccc12)/c1ccc2c(c1)OCO2	0	?	0	?	3.01µM	0

Screens: PubChem, National Center for Advancing Translational Sciences (NCATS)
